Drawing on PubChem BioAssay (NCI), this text covers growth for 13 molecules.

Among the test systems are HCT-15 colon; HT29 colon; SNB-75 CNS; SNB-19 CNS; U251 CNS; PC-3 prostate; SK-MEL-5 melanoma; UACC-62 melanoma; LOX IMVI melanoma; SK-MEL-28 melanoma.
Holding throughout (assay): NCI-60 one-dose screen, 48 h (100 = growth as untreated, 0 = no growth, -100 = all killed)
What all share (settings): 10 µM unless noted

About 83,000 compounds went through this panel and 20% of them were active in at least one assay; those are over-represented in the sample as a whole.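 A percent growth of 40 corresponds to 60% growth inhibition; 0 means no net growth; -100 means all cells died. Active threshold: below 10.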 Unmarked numbers belong to inactive results. Active and inactive are the calls of the source.

Regarding `O=c1[nH]c2cc(Cl)c(Cl)cc2o1`, the growth with HCT-15 colon was 101%; in the assay with HT29 colon it was 112%; with SNB-75 CNS, 92.5%; in the assay on SNB-19 CNS, 109%; in the assay with U251 CNS, 95.1%; in the assay with PC-3 prostate it was 64.6%. In addition, the growth with SK-MEL-5 melanoma was 115%; in the assay on UACC-62 melanoma, 92.8%; in the assay on LOX IMVI melanoma it was 99.4%; in the assay with SK-MEL-28 melanoma, 116%.
`CC(C)(C)CC(C)(C)NCc1cc(C(C)(C)C)cc(CNC(C)(C)CC(C)(C)C)c1O`: the growth in the assay with HCT-15 colon was 56.8%; in the assay on HT29 colon, 11.1%; in the assay with SNB-75 CNS it was 60.8%; with SNB-19 CNS, 77.2%; in the assay with U251 CNS it was 49.7%; in the assay with PC-3 prostate, 47.9%. In addition, the growth in the assay with SK-MEL-5 melanoma is 36.8%; in the assay with UACC-62 melanoma it was 82.9%; with LOX IMVI melanoma, 45.6%; in the assay with SK-MEL-28 melanoma, 80.5%.
Turning to `Clc1ccccc1Nc1nnc(-c2ccncc2)s1`, the growth is 112% in the assay on HCT-15 colon; 105% in the assay on HT29 colon; 106% in the assay with SNB-75 CNS; 99.8% in the assay on SNB-19 CNS; 103% in the assay on U251 CNS; 97.2% in the assay with PC-3 prostate. For the same molecule, the growth in the assay on SK-MEL-5 melanoma was 97.7%; in the assay with UACC-62 melanoma it was 95.3%; with LOX IMVI melanoma, 110%; with SK-MEL-28 melanoma, 100%.
Regarding `COc1ccc(/C=C/C(=O)c2ccc(NC(=O)CSc3nnc(-c4ccc(Cl)cc4)n3-c3ccccc3)cc2)cc1`, the growth in the assay with HCT-15 colon was 80.5%; with HT29 colon it was 98.7%; with SNB-75 CNS, 84.2%; in the assay with SNB-19 CNS, 96.2%; with U251 CNS, 88.2%; in the assay with PC-3 prostate, 84.5%. Besides, the growth in the assay on SK-MEL-5 melanoma is 84.1%; in the assay on UACC-62 melanoma, 74.6%; in the assay on LOX IMVI melanoma, 105%; in the assay on SK-MEL-28 melanoma, 104%.
Turning to `c1ccc(C(Nc2ccccn2)(c2ccccc2)c2ccccc2)cc1`, the growth was 74.1% with HCT-15 colon; 69.9% with HT29 colon; 74.8% in the assay on SNB-75 CNS; 77.5% in the assay on SNB-19 CNS; 84.3% in the assay on U251 CNS; 39.1% in the assay with PC-3 prostate. In addition, the growth with SK-MEL-5 melanoma was 70.3%; with UACC-62 melanoma it was 59.3%; in the assay on LOX IMVI melanoma, 100%; with SK-MEL-28 melanoma, 98.5%.
Regarding `COc1cc(/C=C/C(=O)c2c(C)nc3ccccc3c2C)ccc1OCCCOc1cc2c(cc1OC)C(=O)N1CCC[C@H]1C=N2`, the growth in the assay on HCT-15 colon was -25.9% (active); in the assay on HT29 colon, -71.9% (active); in the assay with SNB-75 CNS it was -76.8% (active); with SNB-19 CNS, -49.8% (active); in the assay on U251 CNS it was -66.4% (active); in the assay on PC-3 prostate, -15.9% (active). Also, the growth in the assay with SK-MEL-5 melanoma was -98.8% (active); in the assay on UACC-62 melanoma it was -81.3% (active); in the assay with LOX IMVI melanoma, -99.3% (active); in the assay with SK-MEL-28 melanoma, -63.1% (active).
For the molecule `COc1ccc(C(=O)C(CN(C)C)c2ccccc2)cc1` (stereo not given), the growth in the assay with HCT-15 colon was -49.3% (active); in the assay with HT29 colon it was 19.1%; with SNB-75 CNS it was 25.1%; with SNB-19 CNS, 91.2%; with U251 CNS, 31.6%; in the assay with PC-3 prostate, 52.4%. Further, the growth in the assay on SK-MEL-5 melanoma was 43.7%; in the assay with UACC-62 melanoma, 33.8%; in the assay with LOX IMVI melanoma, 10.3%; in the assay on SK-MEL-28 melanoma, -44.9% (active).
For the molecule `CNCCCNc1ccnc2cc(Cl)ccc12`, the growth in the assay on HCT-15 colon is 6.57% (active); in the assay on HT29 colon it was -33.1% (active); in the assay on SNB-75 CNS, -52.8% (active); with SNB-19 CNS, -1.63% (active); with U251 CNS, 0.589% (active); with PC-3 prostate, 1.91% (active). Besides, the growth was -96.1% (active) in the assay with SK-MEL-5 melanoma, -75.2% (active) in the assay with UACC-62 melanoma, -49.8% (active) with LOX IMVI melanoma and -96.3% (active) in the assay with SK-MEL-28 melanoma.
Regarding `O=C(NC1CC1)c1ccc(-c2nc3ccc4[nH]ncc4c3c3c2CCCC3)cc1`, the growth in the assay with HCT-15 colon was 29%; with HT29 colon, 35.2%; in the assay with SNB-75 CNS, -5.58% (active); with SNB-19 CNS, 65.3%; in the assay with U251 CNS, 34.5%; in the assay on PC-3 prostate it was 43.1%. For the same molecule, the growth with SK-MEL-5 melanoma was 55.2%; with UACC-62 melanoma, 28.8%; in the assay on LOX IMVI melanoma it was 38.7%; in the assay with SK-MEL-28 melanoma it was 47.4%.
Regarding `Cc1ccc(N=CNN=C(N)N)cc1`, the growth in the assay on HCT-15 colon was 100%; in the assay with HT29 colon, 105%; in the assay on SNB-75 CNS it was 96.8%; in the assay on SNB-19 CNS, 105%; in the assay with U251 CNS, 97.2%; in the assay on PC-3 prostate, 107%. Moreover, the growth in the assay with SK-MEL-5 melanoma was 105%; in the assay on UACC-62 melanoma, 89.8%; in the assay with LOX IMVI melanoma, 113%; in the assay with SK-MEL-28 melanoma, 106%.
For the molecule `N#Cc1c(N)n(C2OC(CO)C(O)C2O)c2ncnc(N)c12` (stereo not given), the growth in the assay on HCT-15 colon was -4.45% (active); in the assay with HT29 colon, 2.5% (active); with SNB-75 CNS, -37.5% (active); in the assay with SNB-19 CNS, 5.99% (active); in the assay with U251 CNS, 15.2%; with PC-3 prostate, -13.5% (active). In addition, the growth was -33.4% (active) with SK-MEL-5 melanoma, -49.6% (active) in the assay on UACC-62 melanoma, -52.4% (active) in the assay on LOX IMVI melanoma and -60.9% (active) in the assay on SK-MEL-28 melanoma.
For `COc1ccc(-c2[nH]nc(N)c2-c2cc(OC)c(OC)c(OC)c2)cc1`, the growth in the assay with HCT-15 colon is 10.1%; with HT29 colon it was -2.71% (active); with SNB-75 CNS, 54.9%; with SNB-19 CNS, 48.8%; in the assay on U251 CNS it was 6% (active); with PC-3 prostate it was 6.31% (active). Also, the growth in the assay on SK-MEL-5 melanoma was -16.5% (active); in the assay with UACC-62 melanoma, 23.8%; with LOX IMVI melanoma it was 12.1%; in the assay on SK-MEL-28 melanoma, 47.8%.
Take `CCCCCCCCNC(C)C(O)c1ccc(SC(C)C)cc1` (stereo not given): the growth in the assay with HCT-15 colon was 14.8%; in the assay on HT29 colon it was -45.4% (active); with SNB-75 CNS, 74.8%; in the assay with SNB-19 CNS it was 75.9%; in the assay on U251 CNS, 42.5%; in the assay with PC-3 prostate, 7.49% (active). Moreover, the growth is 68.4% with SK-MEL-5 melanoma, 92.7% in the assay with UACC-62 melanoma, -95.5% (active) with LOX IMVI melanoma and 74.3% with SK-MEL-28 melanoma.
